Source: PubChem BioAssay (NCATS)
Several values for one entry are separate records, joined by “and”; a condition that tells them apart may be missing. Equal values may be shown once. Results filed as inconclusive are left out. Entries that show only a call come without a potency. Some structures have more than one record in an assay (separate samples or runs), and their calls can disagree. Activity calls are given as the source filed them. Unless noted, calls follow the shape of the dose curve; as a rule, active = well fitted curve in the direction sought with a large enough effect; inconclusive = small, poorly fitted or top-dose-only effect, or another doubt; inactive = no such curve, though single readings can be large; an effect the other way counts as inactive or inconclusive.

Key:
[1] = target: Glutathione peroxidase 1 (Homo sapiens) (UniProt P07203); test: Primary qHTS Assay for Inhibitors of Recombinant Selenoprotein Glutathione Peroxidase 1 (GPX1) (AID 1845191); also: nearly all actives have a fitted effect of over 65% in size; also: potency is read from the fitted curve at half-maximal effect
Sequence of Glutathione peroxidase 1 (Homo sapiens) (P07203 whole entry, looked up): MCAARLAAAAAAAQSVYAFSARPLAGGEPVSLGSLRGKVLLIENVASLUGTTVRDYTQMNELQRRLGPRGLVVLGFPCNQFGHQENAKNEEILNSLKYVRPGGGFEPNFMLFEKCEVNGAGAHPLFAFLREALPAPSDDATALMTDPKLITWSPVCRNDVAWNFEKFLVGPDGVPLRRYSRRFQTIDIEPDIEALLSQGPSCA
Procedure, shortened: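 GR-coupled assay: compounds preincubated 30 min at room temperature with GPX1, then reaction started with CHP; final 10 nM GPX1, 1 mM GSH, 0.5 mM CHP, 0.5 mM NADPH, 100 nM GR, 0.01% BSA, pH 7.5 Tris buffer. NADPH fluorescence (340/450 nm) read at 0 and 15 min.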

[2] = target: Phospholipid hydroperoxide glutathione peroxidase GPX4 (Homo sapiens) (UniProt P36969); test: Primary qHTS Assay for Inhibitors of Recombinant Selenoprotein Glutathione Peroxidase 4 (GPX4) (AID 1845192); also: nearly all actives have a fitted effect of over 65% in size
Sequence of Phospholipid hydroperoxide glutathione peroxidase GPX4 (Homo sapiens) (P36969 whole entry, looked up): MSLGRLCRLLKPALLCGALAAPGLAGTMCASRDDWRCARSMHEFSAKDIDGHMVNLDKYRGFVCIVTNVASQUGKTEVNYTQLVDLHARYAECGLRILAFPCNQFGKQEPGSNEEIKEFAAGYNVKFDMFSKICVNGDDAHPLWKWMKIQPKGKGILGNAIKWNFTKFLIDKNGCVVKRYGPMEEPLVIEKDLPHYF
Procedure, shortened: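 GR-coupled assay: recombinant GPX4 preincubated 30 min with compound at room temperature; final 200 nM GPX4, 1 mM GSH, 0.5 mM cumene hydroperoxide, 0.5 mM NADPH, 100 nM GR, 0.01% BSA, pH 7.5 Tris. NADPH fluorescence (340/450 nm) read at 0 and 15 min.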

[3] = target: Luciferin 4-monooxygenase (Photinus pyralis) (UniProt P08659); test: Primary firefly luciferase (FLuc) qHTS assay for identification of artifact compounds. (AID 1845220); conditions: outcome: dose series up to 54.1 µM; also: nearly all actives have a fitted effect of over 60% in size
Procedure, shortened: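 Enzymatic FLuc inhibition assay: compounds pre-exposed to luciferin/ATP (10 uM each) for 15 min, then purified P. pyralis enzyme at 10 nM added. Read-out: luminescence at 5 min.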

[4] = Primary fluorescence-based thiol-reactive (MSTI) qHTS assay for identification of artifact compounds. (AID 1845221); also: nearly all actives have a fitted effect of over 65% in size; also: potency is read from the fitted curve at half-maximal effect
Procedure, shortened: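 One-hour, room-temperature, dark incubation of compound with 4 uM MSTI in PBS (pH 7.4, 2% DMSO) precedes a fluorescence read at 525 nm excitation, 598 nm emission; Hill-equation fitting yields concentration-response values.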

[5] = system: Nanoluciferase (engineered Oplophorus gracilirostris luciferase); test: Primary Nanoluciferase (NLuc) qHTS assay for identification of artifact compounds. (AID 1845222);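 also: NLuc secreted into diluted conditioned medium of S16 cells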
Procedure, shortened: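 S16 cell supernatant NLuc, 1:55; cpds qHTS; 15 min RT dark; Nano-Glo substrate 1:100, 5 min; luminescence; Hill fit of % inhibition.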

[6] = Primary redox qHTS assay for identification of artifact compounds. (AID 1845223); also: potency is read from the fitted curve at half-maximal effect
Procedure, shortened: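 Amplex Red (25 uM) and HRP (250 mU/mL) in HBSS, with compounds for 15 min, then 250 uM DTT for 30 min, room temperature, dark. Fluorescence 525/598 nm read; normalized to DMSO and 10 uM DA3003; Hill fit.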

[7] = Quantitative High-Throughput drug screen in 47 multiple myeloma cell lines against the NCATS MIPE library collection: Delta47_JCRB cell viability assay (AID 1918925; also: nearly all actives have a fitted effect of over 45% in size; also: potency is read from the fitted curve at half-maximal effect)
Procedure, shortened: (§1)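 CellTiter-Glo luminescence (ATP) after 48 h compound exposure, 37C/5% CO2; 500 cells/well; MIPE 4.0 approved/investigational drugs pinned in; DMSO = 100%, media only = 0% viability.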

[8] = Quantitative High-Throughput drug screen in 47 multiple myeloma cell lines against the NCATS MIPE library collection: EJM_DSMZ cell viability assay (AID 1918926; also: nearly all actives have a fitted effect of over 30% in size; also: potency is read from the fitted curve at half-maximal effect)
Procedure, shortened: as §1

[9] = Quantitative High-Throughput drug screen in 47 multiple myeloma cell lines against the NCATS MIPE library collection: AMO1_DSMZ cell viability assay (AID 1918927; also: nearly all actives have a fitted effect of over 30% in size; also: potency is read from the fitted curve at half-maximal effect)
Procedure, shortened: as §1

[10] = Quantitative High-Throughput drug screen in 47 multiple myeloma cell lines against the NCATS MIPE library collection: ARP1_JJKsccF8 cell viability assay (AID 1918928; also: nearly all actives have a fitted effect of over 40% in size; also: potency is read from the fitted curve at half-maximal effect)
Procedure, shortened: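 ATP readout (CellTiter-Glo), 48 h drug incubation, 37 °C/5% CO2, 500 cells per well; normalisation to DMSO (100%) and media-only (0%) controls.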

[11] = Quantitative High-Throughput drug screen in 47 multiple myeloma cell lines against the NCATS MIPE library collection: ARD_JJKsccE7 cell viability assay (AID 1918929; also: potency is read from the fitted curve at half-maximal effect)
Procedure, shortened: as §1

[12] = Quantitative High-Throughput drug screen in 47 multiple myeloma cell lines against the NCATS MIPE library collection: Karpas620_DSMZ cell viability assay (AID 1918959); also: nearly all actives have a fitted effect of over 30% in size; also: potency is read from the fitted curve at half-maximal effect
Procedure, shortened: (§2)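 Inhibition of cell viability is measured here. Each line was plated at 500 cells per well, treated with MIPE 4.0 drugs, kept 48 hours at 37C, then assayed for ATP content by CellTiter-Glo luminescence.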

[13] = Quantitative High-Throughput drug screen in 47 multiple myeloma cell lines against the NCATS MIPE library collection: FR4_PLB cell viability assay (AID 1918924; also: nearly all actives have a fitted effect of over 35% in size; also: potency is read from the fitted curve at half-maximal effect)
Procedure, shortened: as §2

[14] = target: Metallo-beta-lactamase type 2 (Klebsiella pneumoniae) (UniProt C7C422); test: qHTS to identify inhibitors of the New Delhi Metallo-beta-lactamase (NDM): assay validation screen against the NCATS LOPAC Collection (AID 1794843)
Sequence of Metallo-beta-lactamase type 2 (Klebsiella pneumoniae) (C7C422 whole entry, looked up): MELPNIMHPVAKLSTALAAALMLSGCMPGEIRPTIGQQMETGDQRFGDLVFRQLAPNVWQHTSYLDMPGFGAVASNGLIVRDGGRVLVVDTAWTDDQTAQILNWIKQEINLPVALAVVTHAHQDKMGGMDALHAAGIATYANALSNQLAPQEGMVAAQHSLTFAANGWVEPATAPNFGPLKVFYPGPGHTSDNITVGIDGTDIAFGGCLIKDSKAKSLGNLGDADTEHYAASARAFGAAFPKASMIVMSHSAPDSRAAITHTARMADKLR
Procedure, shortened: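 Absorbance at 485 nm from nitrocefin turnover (50 uM solution added), read at plateau, gives the read-out. Compounds in DMSO were incubated first with 2 nM final NDM-1 in pH 7.0 HEPES buffer containing 1 uM ZnSO4 and 0.01% Tween20.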

[15] = NCATS anti-infectives library activity on the primary C. elegans qHTS viability assay (AID 1745855; calls by dose curve); conditions: C. elegans worm area imaging, day 7; at 41.8 µM (top of the series)
Procedure, shortened: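 Viability is taken from GFP fluorescence of PE254-GFP-FLuc C. elegans imaged by laser cytometry over 7 days. Ten L1 worms per well grow at 21 °C on TOP10 E. coli capsules with titrated compound; levamisole marks toxicity.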

| Compound | Potency [1] | Potency [2] | outcome [3] | Potency [4] | outcome [5] | Potency [6] | Potency [7] | Potency [8] | Potency [9] | Potency [10] | Potency [11] | Potency [12] | activity change, negative = inhibition [3] | Potency [13] | outcome [14] | outcome [15] |
| --- | --- | --- | --- | --- | --- | --- | --- | --- | --- | --- | --- | --- | --- | --- | --- | --- |
| Cc1onc(-c2ccccc2Cl)c1C(=O)N[C@@H]1C(=O)N2[C@@H]1SC(C)(C)[C@@H]2C(=O)O | inactive | inactive | inactive | inactive | inactive | inactive | inactive | inactive | inactive | inactive | inactive | inactive |  |  |  |  |
| Cc1c(-c2ccc(O)cc2)n(Cc2ccc(OCCN3CCCCCC3)cc2)c2ccc(O)cc12 | inactive | inactive |  |  |  |  |  |  |  |  |  |  |  |  |  |  |
| O=P(O)(O)C(O)(Cc1cccnc1)P(=O)(O)O | inactive | inactive | inactive | inactive | inactive | inactive | inactive | inactive | inactive |  |  | inactive | -16.9% [at 6.45 µM] (inactive) | inactive |  |  |
| O=C(O)C1CCCN(CCC=C(c2ccccc2)c2ccccc2)C1 (stereo unspecified) | inactive | inactive |  |  |  |  | inactive | inactive | inactive | inactive | inactive | inactive |  |  | inactive |  |
| CC1=NN(c2ccccc2)C(=O)C1 | inactive | inactive | inactive | 8.44 µM (active) | inactive | 3.36 µM (active) | inactive |  |  | inactive | inactive | inactive |  | inactive |  |  |
| NC1(c2ccc(-c3nc4ccn5c(=O)[nH]nc5c4cc3-c3ccccc3)cc2)CCC1 | inactive | inactive | inactive | inactive | inactive | inactive | 0.332 µM (active) | 11.8 µM (active) | 3.72 µM (active) | 14.8 µM (active) | 0.296 µM (active) | inactive |  |  |  |  |
| Nc1nc(N)c2nc(CNc3ccc(C(=O)NC(CCC(=O)O)C(=O)O)cc3)cnc2n1 (stereo unspecified) | inactive | inactive |  |  |  |  | inactive |  | 0.0235 µM (active) | 0.0372 µM (active) | 0.0118 µM (active) | inactive |  |  | inactive |  |
| COc1ccccc1OCC(O)COC(N)=O (stereo unspecified) | inactive | inactive |  |  |  |  | inactive | inactive | inactive | inactive | inactive | inactive |  | inactive |  | inactive |
| COc1cc2ncnc(Nc3cccc(Cl)c3)c2cc1OC | inactive | inactive | inactive | inactive | inactive |  |  | 0.0418 µM (active) | 23.5 µM (active) | 26.4 µM (active) | 23.5 µM (active) |  |  | 26.4 µM (active) | inactive |  |
| CC(C)(C)C(=O)OCOP(=O)(COCCn1cnc2c(N)ncnc21)OCOC(=O)C(C)(C)C | inactive | inactive |  |  |  |  | 0.0833 µM (active) | 0.935 µM (active) | 0.105 µM (active) | 0.833 µM (active) | 5.9 µM (active) | 16.6 µM (active) |  | 6.62 µM (active) |  | inactive |
| Cc1ccc(S(=O)(=O)N[C@@H](Cc2ccccc2)C(=O)CCl)cc1 | inactive | inactive |  |  |  |  | 5.26 µM (active) | 16.6 µM (active) | 13.2 µM (active) | 20.9 µM (active) | 16.6 µM (active) | 11.8 µM (active) |  | 20.9 µM (active) | inactive |  |
| CC1=C(C(=O)O)N2C(=O)[C@@H](NC(=O)C(N)c3ccccc3)[C@H]2SC1 (stereo partly specified) | inactive | inactive |  |  |  |  |  | inactive | inactive | inactive | inactive | inactive |  | inactive | inactive |  |
| Nc1nc(F)nc2c1ncn2[C@@H]1O[C@H](CO)[C@@H](O)[C@@H]1O | inactive | inactive | inactive | inactive | inactive | inactive | 0.148 µM (active) | 0.418 µM (active) | 0.372 µM (active) | 0.264 µM (active) | 0.332 µM (active) | 0.296 µM (active) |  | 0.187 µM (active) |  |  |
| CCN1CCCC1CNC(=O)c1cc(S(N)(=O)=O)ccc1OC (stereo unspecified) | inactive | inactive |  |  |  |  | inactive | inactive | inactive | inactive | inactive | inactive |  | inactive | inactive |  |
| CC(C(=O)O)c1ccc2c(c1)CC(=O)c1ccccc1S2 (stereo unspecified) | inactive and 16.1 µM (active) | inactive | inactive | inactive | inactive | inactive | inactive | inactive |  | inactive |  |  |  | inactive |  |  |
| CC(C)NCC(O)c1ccc(NS(C)(=O)=O)cc1 (stereo unspecified) | inactive | inactive |  |  |  |  | inactive | inactive |  |  | inactive |  |  | inactive | inactive |  |
| COc1ccc(-c2ccc3cc(C(=O)O)ccc3c2)cc1C12CC3CC(CC(C3)C1)C2 | inactive | inactive |  |  |  |  | inactive | inactive | inactive | inactive | inactive | inactive |  | inactive |  |  |
| CCC(=O)O[C@]1(C(=O)SCF)[C@H](C)C[C@H]2[C@@H]3C[C@H](F)C4=CC(=O)C=C[C@]4(C)[C@@]3(F)[C@@H](O)C[C@@]21C | inactive | inactive |  |  |  |  | inactive |  | inactive | inactive | inactive | inactive |  | inactive |  |  |
| Cc1noc(NS(=O)(=O)c2ccc(N)cc2)c1C | inactive | inactive |  |  |  |  | inactive | inactive | inactive | inactive | inactive | inactive |  | inactive |  |  |
| CC[C@H](NC(C)C)[C@H](O)c1ccc(O)c2[nH]c(=O)ccc12 | inactive | inactive |  |  |  |  | inactive | inactive | inactive | inactive | inactive | inactive |  | inactive |  |  |
